# In PubChem BioAssay AID624296 (National Center for Advancing Translational Sciences (NCATS), 2012):
# About 9,900 (2.8%) of roughly 350,000 compounds were called active. Inconclusive results (about 15%) are left out. The call rests on the fitted dose curve; in most records, active means well fitted activation curve with a large enough effect; inconclusive means small, poorly fitted or top-dose-only effect; inactive means no such curve, though single readings can be large or run the other way. For the sample, actives were picked, then their nearest neighbours and some compounds at random.
# Assay: A quantitative high throughput screen for small molecules that induce DNA re-replication in MCF 10a normal breast cells. Further: nearly all actives have a fitted effect of over 50% in size. On activity, positive = re-replication: % of control where 0% means no effect.
# Settings: MCF 10A DNA re-replication, Hoechst nuclear intensity, 48 h; series mostly up to 46.1 µM; activity, positive = re-replication: at the top concentration
# Potency means the concentration at half of the fitted maximal effect.
Structure (SMILES),"activity, positive = re-replication",Potency
NC(=O)c1ccccc1N(Cc1ccccc1)S(=O)(=O)c1ccccc1,8.11% (inactive),–
Cc1ccc2nc(N3CCN(C(=O)c4ccco4)CC3)sc2c1,17% (inactive),–
COc1ccc(C2CC(=O)Nc3sc(=N)c4c(N)c(C#N)c(N)nc4c32)cc1OC (centres undefined),-0.0368% (inactive),–
CCn1nnc2cc(C(=O)Nc3ccc(C(=O)OC(C)C)cc3)ccc21,12.4% (inactive),–
CC(=O)N1CCc2c(sc(NC(=O)CCS(=O)(=O)c3ccc(C)cc3)c2C(N)=O)C1,–,3.26 µM (active)
CCOC(=O)/C(=C\c1ccc([N+](=O)[O-])cc1)C(=O)c1cc(C(C)=O)c(Nc2ccccc2)s1,–,1.46 µM (active)
COC(=O)Cc1c(-c2[nH]c3ccccc3c2CC(=O)OC)[nH]c2ccccc12,16% (inactive),–
COc1cccc(CC(=O)Nc2nc(-c3ccc(OC)c(OC)c3)cs2)c1,14.9% (inactive),–
Cc1nc2ccc(N)nc2nc1C,23.5% (inactive),–
O=C(NCCN1CCOCC1)c1ccc2c(c1)ncn2C1CCCC1,-3.91% (inactive),–
COc1ccc(OC)c(Nc2nc(-c3ccc(O)c(O)c3)cs2)c1,–,8.2 µM (active)
O=C(NN=Cc1ccc([N+](=O)[O-])cc1)C1CC1,-1.7% (inactive),–
CCCC(O)(CCC)C(=O)NN(C(=O)CCl)c1cccc(C)c1,–,14.6 µM (active)
CCCc1cc(=O)oc2cc(OCC(=O)Nc3ccc(CN4CCOCC4)cc3)c(Cl)cc12,0.913% (inactive),–
CC(C)(C)OC(=O)Nc1ccc([C@@H](NC(=O)OC(C)(C)C)C(=O)OC(C)(C)C)cc1,-5.63% (inactive),–
O=C(CN1C(=O)NC2(CCCCC2)C1=O)N1CCN(C(=O)c2cccs2)CC1,-2% (inactive),–
C[C@@H](NC(=O)OC(C)(C)C)c1nnc(S(=O)(=O)Cc2ccccc2)o1,–,18.4 µM (active)
O=C(Nc1ccccc1N1CCOCC1)c1ccncc1,-0.281% (inactive),–
COC(=O)c1sc(-c2ccc(C(C)(C)C)cc2)cc1NC(=O)/C=C/C(=O)O,–,16.4 µM (active)
COC(=O)COc1cccc2c(=O)n(CC(=O)NCc3ccccc3)ccc12,–,2.59 µM (active)
COc1ccc(C(CNC(=O)c2cc(S(=O)(=O)Nc3cccc(C)c3)ccc2C)N2CCCC2)cc1 (centres undefined),14.7% (inactive),–
Cc1cc(C(F)(F)F)nn1-c1nc(-c2ccco2)cc(C(F)(F)F)n1,-6% (inactive),–
CC(C)(C)OC(=O)N1CCC(NC(=O)c2[nH]cnc2C(=O)N[C@@H](Cc2ccccc2)C(=O)OCc2ccccc2)CC1,–,14.6 µM (active)
O=c1cc(N2CCCCC2)c(-c2ccccc2)nn1Cc1cccc(F)c1,–,20.6 µM (active)
O=C(CCCOc1ccccc1)NNC(=O)c1ccc(Cl)cc1,-2.69% (inactive),–

Structure (SMILES),"activity, positive = re-replication",Potency
Cc1cc2c(cc1C)NC1(C[C@H]3CCC(=O)N4CC[C@@H](C1)[C@@H]34)C(=NC(C)(C)CC(C)(C)C)N2 (some centres undefined),-13.3% (inactive),–
O=C(CCn1c(=O)[nH]c2ccccc2c1=O)NCCCN1CCN(c2cccc(Cl)c2)CC1,1.02% (inactive),–
O=C(NNC(=O)c1ccc(Cl)nc1)c1ccc(Br)cc1,-31.3% (inactive),–
Cc1ccc(O)c(NC(=S)NC(=O)COc2ccc(Br)cc2)c1,–,20.6 µM (active)
Cc1ccc(N(CC(=O)Nc2cccc(N(C)S(C)(=O)=O)c2)S(C)(=O)=O)cc1,-6.44% (inactive),–
CCOC(=O)c1c(-c2ccccc2)oc2ccc(OCC(=O)NN)cc12,4.39% (inactive),–
CN(CC(=O)Nc1ccc(C(N)=O)cc1)S(=O)(=O)c1ccc2c(c1)OCCO2,-1.22% (inactive),–
Cc1cccc(NC(=O)c2sc3nc(N4CCOCC4)c4c(c3c2N)CCCC4)c1,–,2.91 µM (active)
COc1ccc(CCNC(=O)COC(=O)c2cc(=O)c3ccccc3o2)cc1,-1.05% (inactive),–
Cc1cn(C2CC(O)C(CO)O2)c(=O)n(CCCc2ccccc2)c1=O (centres undefined),-6.86% (inactive),–
CCOC(=O)c1c(-c2ccccc2)oc2ccc(OCC(N)=O)cc12,1.72% (inactive),–
O=C(Nc1ccc(S(=O)(=O)N2CCOCC2)cc1)C1CCN(S(=O)(=O)c2ccc(Cl)cc2)CC1,-0.304% (inactive),–
COc1ccc(/C=C2\N=C3CCCN3C2=O)cc1,1.17% (inactive),–
COc1ccc(C(=O)N(C)Cc2ccc(OC)c(OC)c2OC)cc1S(=O)(=O)N1CCOCC1,-7.11% (inactive),–
CCOC(=O)/C=c1\s/c(=C\c2ccccc2OC)c(=O)n1CC(=O)N1CCOCC1,1.44% (inactive),–
COc1ccc(C2=NN(c3ccccc3)C(c3cccs3)C2)cc1 (centres undefined),–,3.26 µM (active)
C[C@H](CO)N1C[C@H](C)[C@@H](CN(C)Cc2ccc(-c3ccccc3)cc2)Oc2ccc(NC(=O)Cn3cnnn3)cc2C1=O,4.97% (inactive),–
C/C(=N\NC(=O)c1ccoc1C)c1ccccc1O,–,7.31 µM (active)
COc1ccc(-c2n[nH]c(C)c2-c2ccccc2OC)c(O)c1,8.35% (inactive),–
COc1ccccc1C(CNC(=O)c1cccc(S(=O)(=O)Nc2ccc(F)cc2)c1)N(C)C (centres undefined),-2.12% (inactive),–
COc1ccc(Cl)cc1NC(=O)C1CC(=O)N(c2ccc(F)cc2)C1 (centres undefined),-12.6% (inactive),–
O=c1c2ccccc2[nH]c(=S)n1CCN1CCC(=C(c2ccc(F)cc2)c2ccc(F)cc2)CC1,–,18.4 µM (active)
O=C(COC(=O)c1cc[n+]([O-])cc1)Nc1ccc(Cl)c(C(F)(F)F)c1,23.8% (inactive),–
Cc1nc(N2CCOCC2)nc2c1CCCC2,6.16% (inactive),–
COc1ccc(NC(C)=O)cc1NC(=O)CN1CCN(c2ccccn2)CC1,-3.72% (inactive),–

Structure (SMILES),"activity, positive = re-replication",Potency
Cc1cc(NC(=O)CSc2ncc(C(F)(F)F)cc2Cl)no1,-3.51% (inactive),–
Cn1ccc(NC(=O)Nc2ccc(Cl)cc2)n1,-29.8% (inactive),–
Cc1nn(Cc2ccccc2)c(C)c1C(=O)NCCN1C(=O)S/C(=C\c2ccc(F)cc2)C1=O,5.89% (inactive),–
CC1(C)C[C@H]2C3=CCC4[C@@]5(C)CC[C@H](O)[C@](C)(CO)C5CC[C@@]4(C)[C@]3(C)C[C@@H](O)[C@@]2(CO)[C@@H](O)[C@@H]1O (some centres undefined),0.808% (inactive),–
COc1cccc(CC(=NO)c2cccc(OC)c2)c1,2.69% (inactive),–
NC(=O)NCCCC(=O)O,2.9% (inactive),–
Cc1cccc(C)c1NC(=O)COC(=O)c1c(C)nn(-c2ccccc2)c1C,-7.91% (inactive),–
COc1cc(C2CC(=O)Oc3cc(OC)c(OC)c(OC)c32)cc(OC)c1OC (centres undefined),2.66% (inactive),–
CCCn1c(=O)c(-c2ccccc2)c(O)c2ccccc21,7.08% (inactive),–
O=c1cc(-c2ccccc2)[nH]c2cc(F)ccc12,–,1.3 µM (active)
O=c1ccn([C@@H]2O[C@H](CNS(=O)(=O)c3cc4ccccc4s3)[C@@H](O)[C@H]2O)c(=O)[nH]1,-3.12% (inactive),–
CC(C)(C)OC(=O)C[C@H]1C/C=C\C[C@@H](CC(=O)N[C@H](CO)Cc2ccccc2)C(=O)NC[C@@H](c2ccccc2)OC1=O,-0.905% (inactive),–
CC(OC(=O)c1c(F)cccc1F)C(=O)NCCC1=CCCCC1 (centres undefined),8.71% (inactive),–
CCOC(=O)C1=C(CN2CCc3ccccc32)NC(=O)NC1c1ccc(Cl)cc1 (centres undefined),–,14.6 µM (active)
O=C(COC(=O)c1ccccn1)NNC(=O)c1ccc(Br)cc1,16.2% (inactive),–
Cc1nc2cc(C(F)(F)F)ccc2n1CCNc1nc(-c2cc(Cl)c(N)c(Cl)c2)cs1,–,23.1 µM (active)
O=C(Nc1ccccc1)Nc1nc2ccccc2s1,-1.93% (inactive),–
Cc1ccccc1Nc1nnc(C)c(=O)[nH]1,-1.32% (inactive),–
COc1ccc(C)cc1S(=O)(=O)N1CCN(S(=O)(=O)c2cc(C(=O)O)ccc2C)CC1,5.98% (inactive),–
Cc1ccc(S(=O)(=O)N2CCCCC2)cc1NC(=O)[C@@H]1CCCN1C(=O)c1cccs1,-5.26% (inactive),–
O=C(NCC1CCCO1)c1ccc(S(=O)(=O)Nc2ccc(F)cc2)cc1 (centres undefined),5.39% (inactive),–
O=C(COC(=O)c1ccc(Br)o1)NC12CC3CC(CC(C3)C1)C2,2.1% (inactive),–
CC(C)=C(NC(=O)c1ccccc1)C(=O)N/N=C(\C)c1ccccc1O,-3.76% (inactive),–
Cc1cccc(C)c1NC(=O)C(Cl)C(=O)c1ccccc1 (centres undefined),–,18.4 µM (active)
CC[C@]12c3[nH]c4ccc(Cl)cc4c3CCN1C(=O)[C@@H](CC(=O)NCCN1CCOCC1)C[C@@H]2C(=O)N1CCN(C(=O)C2CC2)CC1,-1.37% (inactive),–

Structure (SMILES),"activity, positive = re-replication",Potency
CCOc1cc(/C=C/C(=O)OCC(=O)NCCN2C(=O)CSC2=O)ccc1OCC(C)C,-2.28% (inactive),–
CCOC(=O)c1c(C)oc2cc(Sc3ccccc3)c(O)c(O)c12,7.97% (inactive),–
CCOc1cc(C(=O)N(Cc2ccccc2)c2ccc(C)cc2)ccc1OCC(=O)N1CCOCC1,2.29% (inactive),–
CC(C)c1nc2ccc(C(=O)O)cc2[nH]1,–,11.6 µM (active)
CCCCOC(=O)Cn1c(=O)n(CC(=O)OCCCC)c2cc(C)ccc21,7.6% (inactive),–
O=S(=O)(NCCc1ccccn1)c1cc(Cl)cc(Cl)c1O,12.3% (inactive),–
CCOC(=O)C1(Cc2cccc(OC)c2)CCN(C(C)CC(C)(C)O)CC1 (centres undefined),0.346% (inactive),–
O=C(C/C(=N\NC(=O)c1ccccc1Br)C(F)(F)F)c1cccs1,–,11.6 µM (active)
Cc1cccc(N2O[C@H]3C=CC2CCCC3)n1,-0.361% (inactive),–
O=C(c1cn(-c2ccccc2)nc1-c1cccnc1)N1CCN(S(=O)(=O)c2ccccc2F)CC1,7.54% (inactive),–
CC1CN(C(=O)c2cc(COc3c(F)cccc3F)on2)CCN1C (centres undefined),-5.24% (inactive),–
Cc1noc(C)c1NC(=O)Nc1ccc2c(c1)C(=O)N([C@H](C)CO)C[C@H](C)[C@@H](CN(C)C(=O)Nc1ccc(C(F)(F)F)cc1)O2,0.503% (inactive),–
O=C(Nc1ccccc1N1CCCC1)c1ccc2ccccc2c1,-0.122% (inactive),–
Cc1noc(C)c1S(=O)(=O)N(C)C[C@H]1Oc2ccc(NC(=O)C3CCCCC3)cc2C(=O)N([C@H](C)CO)C[C@@H]1C,26.5% (inactive),–
Cc1cccn2c(=O)c3cc(C(=O)N4COCC4(C)C)n(C)c3nc12,11% (inactive),–
C#CCOCCOCCOCCNc1nc(N2CCN(C(=O)Cn3cc(CCO)nn3)CC2)nc(N2CCN(C(=O)Cn3cc(CCCN=C(N)N)nn3)CC2)n1,3.26% (inactive),–
CCc1ccccc1NC(=O)c1ccc2snnc2c1,6.7% (inactive),–
Cc1ccc(S(=O)(=O)Nc2ccc(F)c(S(=O)(=O)N3CCOCC3)c2)cc1,-46% (inactive),–
CNC(=O)COC(=O)c1cc(-c2ccc(OC)cc2)nc2ccccc12,1.21% (inactive),–
Oc1[nH]c2ccccc2c1N=Nc1c(F)c(F)c(F)c(F)c1F,4.82% (inactive),–
CCN(CC)S(=O)(=O)c1ccc(N2CCOCC2)c(NC(=O)C(C)Oc2ccc(F)cc2)c1 (centres undefined),0.635% (inactive),–
COCCOC(=O)c1[nH]c2c(c1C)C(=O)CC(c1ccc(OC)cc1)C2 (centres undefined),0.888% (inactive),–
Cc1ccc(COC(=O)CN2C(=O)NC3(CCCC3)C2=O)cc1,0.31% (inactive),–
CN(CC(=O)NCCc1ccc(F)cc1)CC(=O)Nc1ccc(F)c(F)c1F,2.2% (inactive),–
